Assay results reported in PubChem BioAssay AID2110 (National Center for Advancing Translational Sciences (NCATS), 2009).
Inconclusive results are not listed. A call without a number means that no potency is given here. The source made the active and inactive calls. Calls follow the shape of the dose curve; as a rule, active = well fitted curve in either direction with a large enough effect; inconclusive = small, poorly fitted or top-dose-only effect; inactive = no such curve, though single readings can be large or run the other way.

Molecular target: Lysosomal alpha-glucosidase (Homo sapiens) (UniProt P10253)
Assay: Confirmation of Inhibitors and Activators of Purified Human alpha-Glucosidase Using an Alternate Red Fluorescent Susbtrate
Source text: NIH Chemical Genomics Center [NCGC]
NIH Molecular Libraries Probe Production centers Network [MLPCN]
Assay Submitter (PI): Wei Zheng
Alpha-glucosidase is responsible for hydrolysis of terminal, non-reducing 1,4-linked alpha-D-glucose residues with release of alpha-D-glucose. It is a lysosomal hydrolase that is required for the degradation of a small percentage (1-3%) of cellular glycogen in human. Deficiency of this enzyme results in glycogen-storage disease type II (GSDII), also referred to as Pompe disease, an autosomal recessive disorder. Structurally normal glycogen is accumulated in lysosomes and cytoplasm in affected patients, primarily in muscle tissues. Excessive glycogen storage within lysosomes may interrupt normal functioning of other organelles and leads to cellular injury. […]
This is a fluorogenic enzyme assay with resorufin-alpha-D-pyranoside as the substrate and recombinant human alpha-glucosidase as the enzyme preparation. Upon the hydrolysis of this fluorogenic substrate, the resulting product, resorufin, can be excited at 573 nm and emits at 610 nm which can be detected by a standard fluorescence plate reader. […] The AC50 values were determined from concentration-response data modeled with the standard Hill equation. […]
(6) Detect the assay plate in a ViewLux plate reader (PerkinElmer) with Ex=365 nm and Em=440nm. […]

| Structure (SMILES) | Potency |
| --- | --- |
| CC[C@@]1(O)C(=O)OCc2c1cc1n(c2=O)Cc2cc3ccccc3nc2-1 | inactive |
| Cc1c2ccncc2c(C)c2c1[nH]c1ccccc12 | 35.5 µM (active) |
